Our source for the inhibition values is PubChem BioAssay AID2129 (The Scripps Research Institute Molecular Screening Center, 2009).

Hit rate of the full screen: of about 320,000 compounds, about 2,200 (0.69%) were called active. The entries come from a sample that favours actives as a whole. Values without a mark were called inactive.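 The calls were made as follows: active = inhibition above the mean of all tested compounds plus 3 SD, cutoff set per campaign (cut at about 30% in these data); inactive = the rest.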

Chain of Bcl-2-like protein 1 (Homo sapiens) (Q07817 whole entry, looked up): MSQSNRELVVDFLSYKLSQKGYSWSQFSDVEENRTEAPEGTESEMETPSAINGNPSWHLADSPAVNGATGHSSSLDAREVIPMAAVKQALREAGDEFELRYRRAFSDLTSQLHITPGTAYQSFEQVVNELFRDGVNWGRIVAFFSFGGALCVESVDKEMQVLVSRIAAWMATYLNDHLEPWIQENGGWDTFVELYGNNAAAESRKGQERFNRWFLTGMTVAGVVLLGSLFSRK

This experiment addresses Bcl-2-like protein 1 (Homo sapiens) (UniProt Q07817). The experiment in a line: Bcl-xL/Bim BH3 interaction blockers – biochemical, fluorescence polarization, HTS, primary screen (AID 2129).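 Also: 0% = DMSO wells and 100% = unlabeled Bim-BH3 peptide competitor; inhibitors lower millipolarization by displacing the labeled peptide.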 To be noted: GST-Bcl-xL / FITC-Bim BH3 peptide fluorescence polarization; at 10.9 µM; active compounds read high. On the technique in general: Fluorescence polarisation rises when a labelled molecule tumbles more slowly, as on binding a larger partner.
For `Cc1cc(S(=O)(=O)c2cc3ccc(O)c(C)c3oc2=O)ccc1F`, the inhibition was 40.6% (active).

With `CCOc1cc(CNCCN(C)C)c(Cl)cc1OCC(=O)NCCc1ccccc1`, the inhibition is -0.08%.

As for `CCC(C)NC(=O)/C=C/c1ccc(S(=O)(=O)NCc2ccco2)cc1` (configuration not stated), the inhibition was 3.42%.

In the case of `CCCCCN(C(=O)NC(=O)Nc1ccccc1C)S(C)(=O)=O`, the inhibition is 2.62%.

For `Cc1cc2c(C)nc(N/N=C/c3ccccc3)nc2o1`, the inhibition was 2.89%.

For the compound `O=C(Nn1c(SCc2ccc([N+](=O)[O-])cc2)nc2ccccc2c1=O)c1ccc(F)cc1`, the inhibition is -2.84%.

As to `C/C(=N\Nc1ncc(Cl)cc1Cl)c1ccc(S(=O)(=O)NCc2ccco2)cc1`, the inhibition was 3.34%.

Consider `CC(CCc1ccccc1)NCC(O)c1cccc([N+](=O)[O-])c1` (configuration not stated), for which the inhibition is 1.94%.

On to `C[n+]1ccccc1C1CCCC/C1=N\Nc1ccc([N+](=O)[O-])cc1[N+](=O)[O-]` (configuration not stated), for which the inhibition is -14.1%.

With `Cc1ccc(CSCC(=O)N(C)CC(=O)Nc2ccc(C)cc2)cc1`, the inhibition is 1.73%.

For `COc1ccc(C(=O)NCCNc2ccc([N+](=O)[O-])cn2)cc1`, the inhibition is -0.8%.

Regarding `COC(=O)c1cccc(N2C(=O)C3C4C=CC(CC4)C3C2=O)c1` (configuration not stated), the inhibition is 2.84%.

As to `Cc1nn(C(=O)c2ccoc2C)c(N)c1-c1ccccc1`, the inhibition was 173% (active).

As to `COc1ccc(NC(=S)N2N=CCC2c2ccccc2)cc1` (configuration not stated), the inhibition is 1.8%.

For the compound `CC1CC(C)CN(S(=O)(=O)c2cccc(C(=O)N3C(=O)c4cccc(N)c4C3=O)c2)C1` (configuration not stated), the inhibition was 30.5% (active).

On to `C=CCn1c(SCCOc2ccc(OC)cc2)nnc1C(NC(=O)c1ccc(OC)cc1)C(C)C` (configuration not stated), for which the inhibition is 4.55%.

Turning to `CCCCOC(=O)CNc1nnc(SCC(=O)OCC)[nH]c1=O`, the inhibition is 15.6%.

As to `CCOC(=O)c1ccccc1CN1C(=O)c2ccccc2S1(=O)=O`, the inhibition was 4.12%.

Regarding `COc1ccc(C2=CC(c3cccc(OC)c3)n3nnnc3N2)cc1` (configuration not stated), the inhibition is 29.1%.

On to `CCOc1ccc2[nH]c(=O)c(CN(Cc3nnnn3CCc3ccccc3)CC3CCCO3)cc2c1` (configuration not stated), for which the inhibition is 0.19%.

Turning to `Cc1ccccc1NC(=O)Cc1nc(COC(=O)c2ccc(C(F)(F)F)cc2)cs1`, the inhibition is -1.31%.

Consider `O=C(O)c1ccccc1CSc1nc2ccccc2s1`, for which the inhibition was 15.6%.

Regarding `CC(=O)N1CCc2c(sc(NC(=O)CCS(=O)(=O)c3ccc(C)cc3)c2C(N)=O)C1`, the inhibition is 6.13%.

Take `CCCc1c(C)nc2c(Br)cccc2c1Cl`: the inhibition was 2.17%.

For the compound `Cc1ccc(OCCCC(=O)Nc2ccc3c(c2)OCCO3)cc1`, the inhibition was -5.28%.

On to `Cc1nnc(NC(=O)/C=C/c2ccco2)s1`, for which the inhibition is 39.6% (active).

Consider `CC(C)c1ccc(NC(=S)NNc2ccc(Cl)c(C(=O)O)c2)cc1`, for which the inhibition is 115% (active).

One may read the inhibition as the change of the read-out against control, counted positive when it falls.
